Screening results deposited in PubChem by several laboratories.
GLD-1 RNA inh: GLD-1/TGE RNA complex disruptors, primary screen, biochemical, fluorescence polarization. Female germline-specific tumor suppressor gld-1 (Caenorhabditis elegans), Q17339. purified GLD-1 + fluorescein TGE RNA. inhibition, % at 5.96 µM. 320,000 tested, 0.44% active. AID 2280, 2010;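 active = percent inhibition above a per-plate cutoff, the plate mean of test compounds plus 3 SD, cut at about 30% in these data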;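 note: 0% = DMSO wells with GLD-1 and probe and 100% = wells lacking GLD-1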
Mcl1 Bid PPI: Mcl-1/Bid binding inhibitors, primary screen, biochemical, TR-FRET, 1536-well; TR-FRET Mcl-1/Bid-Dy647 peptide binding; inhibition, % at 21.7 µM; 220,000 tested, 0.97% active;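 active = compounds that cut the binding signal by more than half at the single screening dose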;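 note: His-tagged Mcl-1 with europium anti-His antibody binding Bid BH3 peptide; 0% = Mcl-1 plus peptide wells and 100% = peptide-only wells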
Target sequence (Q07820 whole entry, looked up): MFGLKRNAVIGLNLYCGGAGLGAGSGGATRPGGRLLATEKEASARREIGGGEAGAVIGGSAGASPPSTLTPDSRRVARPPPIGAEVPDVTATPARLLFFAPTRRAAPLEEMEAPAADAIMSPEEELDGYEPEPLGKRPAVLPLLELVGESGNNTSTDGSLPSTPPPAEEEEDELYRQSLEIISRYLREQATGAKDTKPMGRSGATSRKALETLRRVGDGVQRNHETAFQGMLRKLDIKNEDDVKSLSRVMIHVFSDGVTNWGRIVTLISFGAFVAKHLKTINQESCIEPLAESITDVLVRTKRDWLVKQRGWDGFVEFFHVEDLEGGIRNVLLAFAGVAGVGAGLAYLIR
Bcl-xL primary: inhibitors of human Bcl-xL, primary screen, biochemical, fluorescence polarization, HTS | Bcl-2-like protein 1 (Homo sapiens), Q07817 | GST-Bcl-xL / FITC-Bim BH3 peptide fluorescence polarization | inhibition, % at 10.9 µM | 320,000 tested, 0.7% active | AID 2129, 2009;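 active = inhibition above the mean of all tested compounds plus 3 SD, cutoff set per campaign, cut at about 30% in these data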;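 note: 0% = DMSO wells and 100% = unlabeled Bim-BH3 peptide competitor; inhibitors lower millipolarization by displacing the labeled peptide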
Target sequence (Q07817 whole entry, looked up): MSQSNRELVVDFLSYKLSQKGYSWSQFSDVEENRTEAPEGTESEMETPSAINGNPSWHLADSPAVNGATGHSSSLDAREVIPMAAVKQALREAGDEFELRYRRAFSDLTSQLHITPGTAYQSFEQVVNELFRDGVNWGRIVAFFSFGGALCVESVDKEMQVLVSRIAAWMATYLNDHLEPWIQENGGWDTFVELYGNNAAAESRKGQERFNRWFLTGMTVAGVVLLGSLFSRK
Mcl1 Noxa PPI: Mcl-1/Noxa binding inhibitors, primary screen, biochemical, TR-FRET, 1536-well; Induced myeloid leukemia cell differentiation protein Mcl-1 (Homo sapiens), Q07820; TR-FRET Mcl-1/Noxa peptide binding, 2 h; inhibition, % at 21.7 µM; 220,000 tested, 1.5% active; AID 1022, 2008;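 active = compounds that cut the protein-peptide binding signal by more than 50% relative to plate controls in a single-dose test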;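 note: His-tagged Mcl-1 with rhodamine Noxa BH3 peptide and terbium anti-His antibody; 0% = Mcl-1 plus Noxa peptide wells and 100% = peptide-only wells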
Bim-Mcl-1: inhibitors of Bim peptide binding to Mcl-1, primary screen, biochemical, bead-based flow cytometry, multiplex; Induced myeloid leukemia cell differentiation protein Mcl-1 (Homo sapiens), Q07820; Bim peptide-Mcl-1 binding; inhibition, % at 10 µM; 190,000 tested, 0.1% active; AID 1009, 2008; in the data active = inhibition above about 40%;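 note: 0% = no compound tracer wells and 100% = peptide blocker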
MCL1 BIM primary: inhibitors of MCL1 binding to BIM-BH3, primary screen, biochemical, fluorescence polarization. Induced myeloid leukemia cell differentiation protein Mcl-1 (Homo sapiens), Q07820. GST-MCL1 / FITC-Bim-BH3 fluorescence polarization. inhibition, % at 10.9 µM. 320,000 tested, 0.68% active. AID 2057, 2009;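 active = inhibition above the mean inhibition of all tested compounds plus 3 SD, set per campaign, cut at about 40% in these data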;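 note: 0% = DMSO wells and 100% = unlabeled Bim-BH3 peptide control; higher means more loss of mP so more displacement of Bim peptide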
An asterisk follows results filed as active; x = not tested or not shown; + = active, no number. A selection: hits, their analogues and other compounds. The true share with any hit is near 2.3%.

SMILES	GLD-1 RNA inh	Mcl1 Bid PPI	Bcl-xL primary	Mcl1 Noxa PPI	Bim-Mcl-1	MCL1 BIM primary
CC1CCCC(C)N1C(=O)COC(=O)c1ccc(Br)o1 (centres undefined)	7	x	x	x	x	x
CC1CN(C2CCN(S(=O)(=O)c3ccccc3)CC2)CC(C)O1 (centres undefined)	5	34	11	24	-4	8
COc1ccc2c(c1)c1nc3ccccc3nc1n2CCn1c(=O)oc2ccccc21	3	37	4	21	-2	-1
CC(C)(C)C(=O)c1sc2nc(-c3cccs3)cc(C(F)(F)F)c2c1N	-28	-75	20	8	-3	0
COc1ccc(/C=C/C(=O)c2ccc(NC3=NCCCS3)cc2)cc1OC	-4	-19	6	51*	5	0
O=C1c2cccc3c(N4CCCCC4)ccc(c23)C(=O)N1c1ccccc1O	22	-11	35*	-23	-3	-5
CCOC(=O)/C=C1\CN(C(C)c2ccccc2)S(=O)(=O)c2ccccc21 (centres undefined)	-2	x	0	x	x	11
CCOC(=O)c1ccc(NC(=O)CC2S/C(=N/N=C/c3c[nH]c4ccccc34)NC2=O)cc1 (centres undefined)	3	63*	0	61*	x	0
O=c1cc(CN2CCN(c3ccc(F)cc3)CC2)nc2sccn12	24	-16	34*	-4	0	34
Cc1sc2ncnc(NCC(O)c3ccc([N+](=O)[O-])cc3)c2c1C (centres undefined)	2	x	4	x	x	1
Cc1ccc(SC(C)C(=O)Nc2ccccc2-c2ccccc2)cc1 (centres undefined)	-3	3	3	10	-1	0
O=C(CSc1nnc2scc(-c3ccccc3)n12)N1CCN(Cc2ccccc2)CC1	1	95*	0	28	-1	2
Cc1ccc(N2C(=O)N(CC(=O)Nc3ccccc3C(F)(F)F)C(=O)C2C)cc1 (centres undefined)	9	x	3	x	x	2
O=C(/C=C/c1cccc(OCc2ccccc2)c1)c1cccnc1	6	55*	6	30	-4	6
CCCCNS(=O)(=O)NC(=O)C1=C(N2CCCC2)COC1=O	-5	x	-2	x	x	-3
O=[N+]([O-])c1ccc(Cl)c(/C=N/n2c(-c3cccnc3)n[nH]c2=S)c1	6	-36	-10	58*	5	-22
CCC(=O)N(CC)c1nc(-c2ccc(OC)cc2)cs1	10	54*	3	-3	-4	-2
Cc1cc2ccccn2c1C(=O)c1ccc(N/N=C/c2ccc(C(=O)O)cc2)c([N+](=O)[O-])c1	x	73*	x	93*	x	x
Cc1ccc(S(=O)(=O)/N=C2/C=C(C3C(=O)CC(C)(C)CC3=O)C(=O)c3ccccc32)cc1	4	26	3	80*	4	-9
COc1ccc(/C=C(\C#N)C(=O)Nc2cc(C)c(Cl)cc2OC)cc1O	1	10	5	71*	x	-5
CN(C(=O)c1ccc(C#N)cc1)c1nnc(-c2cnccn2)s1	-7	86*	-1	38	x	1
Cc1ccc(-c2csc3nnc(SCC(=O)N4CCN(Cc5ccccc5)CC4)n23)cc1	-2	-36	-2	12	-4	2
O=C(c1ccc([N+](=O)[O-])cc1)N1CCN(C(=O)C2CCCCC2)CC1	1	x	2	x	x	6
Oc1ccccc1Nc1nc(NCc2ccccc2)c2ccccc2n1	7	-20	1	59*	-4	9
C=CCC1(CC=C)CCCN1C(=O)c1cc(COc2ccccc2SC)on1	3	x	2	x	x	0
SMILES	GLD-1 RNA inh	Mcl1 Bid PPI	Bcl-xL primary	Mcl1 Noxa PPI	Bim-Mcl-1	MCL1 BIM primary
Cc1cc(=O)[nH]c(SCC(=O)c2ccc(F)c(C)c2)n1	-3	x	6	x	x	13
COc1ccc2nc(C)cc(SCC(=O)NNC(=O)COc3cccc4ccccc34)c2c1	-1	52*	-5	1	-1	-12
O=C(NCc1ccc(F)cc1)c1c2c(nc3ccccc13)CCC2	10	-55	0	77*	-2	17
Nc1cc2nn(-c3ccccc3)nc2cc1Cl	x	-83	x	66*	0	x
CCOC(=O)c1c(/N=C/c2ccccc2O)sc2c1CCC2	-1	-26	9	12	25	10
Clc1ccc2[nH]c(-c3ccccc3)cc2c1	4	-11	+	25	-2	2
CCn1c(=S)[nH]c2sc3c(c2c1=O)CCCC3	9	x	9	x	x	1
COc1ccc(-n2ccn(CC(=O)Nc3ccccc3OC)c(=O)c2=O)cc1	7	x	8	x	x	3
COc1cc2c(C#Cc3cccnc3)c(-c3ccsc3)oc(=O)c2cc1OC	0	x	x	x	x	x
CCOC(=O)CN1C(=O)CC(c2ccc([N+](=O)[O-])cc2)C1=O (centres undefined)	3	x	6	x	x	3
O=S(=O)(c1ccc(SCc2ccccc2F)nc1)N1CCCC1	0	x	2	x	x	9
Cn1c2c(c(=O)n(C)c1=O)C(NS(=O)(=O)c1ccccc1)(C(F)(F)F)C(=O)N2 (centres undefined)	5	-95	6	51*	0	7
Cc1ccc(C(=O)C[n+]2cccc3cc(C)ccc32)cc1	-19	-13	14	27	2	9
Cc1ccc2ccc(C(Nc3ccccn3)c3ccccc3)c(O)c2n1 (centres undefined)	-2	-35	9	7	-2	8
CCn1c(SCC(=O)Nc2nc3ccccc3s2)nc2c(c1=O)SC(C)C2 (centres undefined)	-1	8	1	10	-5	-2
CCOC(=O)c1nnn(CC(=O)NC(=O)Nc2ccccc2)c1C(=O)OCC	18	-4	53*	-6	-1	28
O=C(O)/C=C/c1ccc(O)c(O)c1	-3	-25	6	60*	0	-2
CCOc1ccc(C(=O)Nc2ccc(-c3nc4ccccc4[nH]3)cc2)cc1[N+](=O)[O-]	-2	55*	0	58*	-7	-2
CC1Cc2cc(S(=O)(=O)N3CCC(C(=O)N4CCN(c5ccccc5F)CC4)CC3)ccc2N1C(=O)C1CC1 (centres undefined)	-2	x	0	x	x	-3
CCCCN(C)C(=O)c1ccc2c(c1)S(=O)(=O)c1ccccc1C2=O	-9	x	2	x	x	4
O=Cc1cc(CCC(=O)O)ccc1O	10	x	11	x	x	10
COc1cccc(-n2c(N)cc(=O)nc2SCC(=O)N2CCN(c3ccccc3)CC2)c1	0	x	7	x	x	4
O=C(O)COc1ccc(Br)cc1/C=C1/SC(=O)N(CC(=O)N2CCCC2)C1=O	5	-15	7	19	-1	13
